Reference: PubChem BioAssay (NCI)
About 83,000 compounds went through this panel and 20% of them were active in at least one assay; those are over-represented in the sample as a whole.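 48-hour exposure, single concentration, 96-well plates; percent growth endpoint where 0 means no net growth. Active: below 10.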 Active and inactive are the calls of the source.

Tests used:
Experiment in all cases: NCI-60 one-dose screen, 48 h (100 = growth as untreated, 0 = no growth, -100 = all killed)
Settings in all cases: 10 µM unless noted
[1] = test system: NCI-H322M lung
[2] = test system: HOP-62 NSCLC
[3] = test system: NCI-H460 lung
[4] = test system: HOP-92 NSCLC
[5] = test system: NCI-H522 lung
[6] = test system: A549/ATCC NSCLC
[7] = test system: 786-0 renal
[8] = test system: COLO 205 colon
[9] = test system: K-562 leukemia
[10] = test system: MALME-3M melanoma
[11] = test system: MDA-MB-231 breast
[12] = test system: RXF 393 renal
[13] = test system: SF-268 CNS
[14] = test system: SF-295 CNS
[15] = test system: SF-539 CNS
[16] = test system: UACC-257 melanoma
[17] = test system: M14 melanoma
[18] = test system: HCT-15 colon
[19] = test system: DU-145 prostate

Measured: growth

O=C1c2ccc3c4c(ccc(c24)C(=O)N1CCCCO)C(=O)N(CCCCO)C3=O
active: [5] -13.4% | [8] 5.81% | [9] 4.34% | [10] -7.29% | [16] -61%
inactive: [1] 90.9% | [2] 83.9% | [3] 89.6% | [4] 16% | [6] 45.6% | [7] 67.8% | [11] 64.6% | [12] 15.1% | [13] 81.3% | [14] 46.8% | [15] 68.3% | [17] 23.2% | [18] 48.5%

O=C(Nc1ccc(F)cc1F)c1cc(Cl)ccc1O
active: [1] 5.61% | [2] 3.07% | [3] 7.22% | [4] -20.5% | [5] -28.2% | [6] 6.37% | [7] 2.83% | [8] 9.45% | [10] -21.9% | [12] 4.05% | [14] -8.97% | [16] -11%
inactive: [19] 18% | [9] 11% | [11] 10.3% | [13] 15% | [15] 12.3% | [17] 18.8% | [18] 13.9%

COc1ccc(Cn2c(Br)c3c(c2-c2cc(OC)c(OC)c(OC)c2)CCc2sc(NC(=O)c4ccc(OC)cc4)nc2-3)cc1
inactive: [1] 69.3% | [2] 106% | [3] 98% | [4] 89.1% | [7] 89.8% | [8] 107% | [19] 102% | [9] 84.6% | [10] 86.1% | [11] 87.1% | [12] 91.9% | [13] 78.6% | [14] 67.8% | [15] 100% | [16] 116% | [17] 97.4% | [18] 98.3%

Cc1ccc2cccc(Oc3ccc(Nc4ncnc5onc(-c6ccccc6)c45)cc3)c2n1
inactive: [1] 88.2% | [2] 90.4% | [3] 73.5% | [4] 26.3% | [5] 72.2% | [6] 80.6% | [7] 101% | [8] 59.1% | [19] 94.4% | [9] 76.7% | [10] 84.1% | [11] 72.2% | [12] 82.8% | [13] 91.4% | [14] 88.1% | [15] 79.8% | [16] 89% | [17] 84% | [18] 43.4%

CCCC(=O)CC(C)=O.CCCC(=O)CC(C)=O.[Cu]
inactive: [1] 99.5% | [3] 107% | [4] 96.5% | [5] 91% | [6] 79.4% | [7] 104% | [8] 97.4% | [19] 110% | [9] 104% | [10] 89.9% | [11] 120% | [12] 122% | [14] 103% | [15] 104% | [16] 74.9% | [17] 100% | [18] 105%

COc1ccc(/C(C#N)=C/c2nc3c(N4CCOCC4)nc(Cl)nc3n2C)cc1OC
inactive: [1] 29.9% | [2] 25.3% | [6] 21.1% | [10] 32.7% | [13] 14.5% | [16] 16.2%
active: [3] -15.2% | [4] -12.2% | [5] -28.4% | [7] -61.5% | [19] 8.07% | [9] 0.867% | [11] 9.29% | [12] -67.5% | [14] -6.46% | [15] -26.5% | [17] -49.1% | [18] -40.8%

O=C(N=Nc1c(O)[nH]c2ccccc12)c1oc2ccccc2c1CN1CCN(c2ccccc2)CC1
inactive: [1] 33.2% | [5] 20.4% | [8] 12.7% | [9] 16.5% | [11] 24.6% | [13] 10.8% | [14] 13% | [16] 20.1%
active: [2] 7.31% | [3] -65.3% | [4] -12% | [6] -13.5% | [7] -83.2% | [19] -34.2% | [10] -64.6% | [12] -67.6% | [15] 8.4% | [17] -8.59% | [18] -8.29%

COc1cccc(C(=O)Cn2cc(/C=C(\C#N)S(=O)(=O)c3ccccc3)c3ccccc32)c1
inactive: [1] 96.7% | [2] 83.1% | [3] 57.5% | [4] 68.8% | [5] 88% | [6] 93.1% | [7] 99.3% | [8] 90.7% | [19] 105% | [9] 79.2% | [10] 108% | [11] 102% | [13] 93.7% | [14] 88.8% | [15] 90.5% | [16] 89.9% | [17] 86.5% | [18] 110%

COc1cc(C2C(C#N)=C(N)OC3=C2C(=O)c2ccccc2C3=O)cc(OC)c1O (centres undefined)
inactive: [2] 34.2% | [3] 12.7% | [4] 43.7% | [6] 52.3% | [7] 35.4% | [8] 44.6% | [19] 17.8% | [10] 54.7% | [11] 57.1% | [13] 42.2% | [14] 29.3% | [16] 55.9% | [17] 21.1% | [18] 23.6%
active: [5] -10.1% | [15] 0.132%

COc1nc2c(c(=O)n1C)N=C1c3ccccc3C(=O)C1C(c1ccccc1)N2 (centres undefined)
inactive: [2] 86.9% | [3] 103% | [4] 89.2% | [5] 102% | [6] 91.5% | [7] 84.7% | [8] 106% | [19] 94.6% | [9] 74.8% | [10] 83.2% | [11] 89.2% | [13] 85.3% | [15] 93.7% | [16] 96.7% | [17] 82.9% | [18] 90.5%

O=C(NN1C(=O)CSC1c1ccc(Cl)cc1)c1[nH]c2ccc(F)cc2c1-c1ccccc1 (centres undefined)
active: [3] 5.13% | [14] 8.34%
inactive: [1] 82.1% | [2] 78.1% | [4] 46.5% | [5] 74.4% | [6] 26.9% | [7] 65.8% | [8] 13.6% | [19] 77.2% | [9] 28.2% | [10] 85.2% | [11] 63.4% | [13] 65.1% | [15] 78.8% | [16] 74.4% | [17] 57.3% | [18] 55.7%

CC1(O)COCCCCOc2c(CN)cccc2NC(=O)c2nc(cnc2N)-c2ccc(cc2)S(=O)(=O)C(C)(C)C1 (centres undefined)
active: [1] -1.9% | [2] -25.5% | [3] -61.9% | [4] -5.59% | [5] -40.5% | [7] -58% | [8] -47.9% | [19] -73.4% | [9] 0.195% | [10] -86.6% | [11] -76.3% | [12] -76.2% | [13] -66.6% | [14] -90.3% | [15] -93.4% | [16] -66.4% | [17] -76.7% | [18] -82.7%

O=Cc1c(OCc2cnnn2CC(=O)Nc2ccc(Cl)cc2)ccc2ccccc12
inactive: [1] 102% | [2] 101% | [3] 104% | [4] 103% | [5] 89.3% | [6] 104% | [7] 100% | [8] 115% | [19] 109% | [9] 98.6% | [10] 95.2% | [11] 98% | [12] 111% | [13] 99% | [14] 104% | [15] 94.5% | [16] 94.6% | [17] 100% | [18] 101%

Brc1ccc(Nc2nc3ccccc3nc2Nc2ccc(Br)cc2)cc1
inactive: [19] 14.2%
active: [1] -13.1% | [2] -63.4% | [3] 2% | [4] -25.9% | [5] -54.1% | [6] -6.83% | [7] -30.2% | [8] -96.2% | [9] -20% | [11] -80.4% | [12] -32.9% | [13] 3.08% | [14] -75.6% | [15] -8.61% | [16] -43% | [17] -60.7% | [18] -21%

CN1CCN(Cc2ccc(C(=O)Nc3cncc(C#Cc4cnc(N)c5ccccc45)c3)cc2C(F)(F)F)CC1
active: [2] -48.4% | [3] -80.8% | [6] -67.8% | [7] -82.1% | [8] -50.9% | [19] -87.2% | [9] -46% | [10] -86.9% | [11] -82.2% | [12] -81.5% | [13] -69.5% | [14] -82.7% | [15] -95.9% | [16] -75% | [17] -85.2% | [18] -37.6%
inactive: [4] 45.2%

CN1CCN(Cc2ccc(NC(=O)c3[nH]ncc3Nc3cc(OC4CCCC4)ncn3)cc2)CC1
inactive: [1] 45.9% | [2] 55.4% | [3] 22.2% | [4] 14.9% | [5] 26.2% | [7] 20.9% | [19] 37.9% | [10] 65.4% | [11] 23.8% | [13] 40.7% | [14] 45.9% | [15] 30.3% | [16] 48.1% | [17] 19.9% | [18] 12.9%
active: [6] 8.79% | [8] 7.6% | [9] 1.53% | [12] -0.487%

CC/C=C\C[C@H](O)C/C=C1/C(=O)C=C[C@@H]1C/C=C\CCCC(=O)OCCS(=O)(=O)c1ccccc1
inactive: [1] 71.2% | [2] 22.1% | [3] 42% | [4] 110% | [6] 78.1% | [7] 60% | [8] 43.6% | [19] 47.7% | [10] 63.7% | [11] 40.2% | [13] 42.6% | [14] 100% | [15] 59.9% | [16] 66.8% | [17] 27.5% | [18] 62%
active: [5] -7.61% | [9] 7.77%
